In the supplement of paper PMC12350171:
Counter-ions that a name gives are not always drawn.

Key:
Conditions in all cases: 20 µM
[1] = test system: Salmonella enterica typhimurium; assay: growth AUC normalised to DMSO control (fraction of control); higher = less growth inhibition, active = hit call of the paper
In short: (§1)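 Pathogens passaged twice anaerobically were inoculated at a starting OD578 of 0.01 into pre-reduced mGAM plates with drug at 20 μM and 1% DMSO, sealed with breathable membranes. Haemophilus parainfluenzae medium was supplemented with hemin and NAD. OD578 was read hourly for 24 h, with three biological replicates. Growth-curve AUC was computed by the trapezoidal rule up to the exponential-to-stationary transition and normalised to DMSO controls on the same plate.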

Shigella flexneri = assay: as above
In short: as §1

Vibrio cholerae = assay: as above
In short: as §1

[2] = test system: Yersinia pseudotuberculosis; assay: as above
In short: as §1

P. vulgatus RND KO = assay: growth AUC normalised to DMSO control (median) (fraction of control); higher = less growth inhibition, active = hit call of the paper
In short: (§2)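 For normalised area under the curve, growth curves were truncated at entry into stationary phase, integrated by the trapezoidal rule and divided against vehicle wells on the same plate. The curves came from strains passaged twice overnight without oxygen and then grown in mGAM in 96-well plates at a starting OD578 of 0.01. Each well held an approved-drug library compound at 20 μM with 1% DMSO, and OD578 was read hourly for 24 h in an anaerobic incubator. Values are medians of three biological replicates.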

P. vulgatus WT = assay: as above
In short: as §2

[3] = test system: S. enterica typhimurium WT; assay: as above
In short: as §2

[4] = test system: S. enterica typhimurium tolC KO; assay: as above
In short: as §2

Measured: growth AUC normalised to DMSO control
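For growth AUC normalised to DMSO control (median) in this document: active when median AUC fell below 0.1.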

Clc1ccc(CCC(Cn2ccnc2)Sc2c(Cl)cccc2Cl)cc1 (configuration not stated) [Butoconazole nitrate]
inactive: [1] 1 | Shigella flexneri 1.01 | Vibrio cholerae 0.98 | [2] 0.745 | P. vulgatus RND KO 0.998 | P. vulgatus WT 1 | [3] 1.01 | [4] 0.999

CCCc1nc(C)c2c(=O)nc(-c3cc(S(=O)(=O)N4CCN(CC)CC4)ccc3OCC)[nH]n12 [Vardenafil]
inactive: [1] 1.01 | Shigella flexneri 1 | Vibrio cholerae 1.01 | [2] 1.01 | P. vulgatus RND KO 1.01 | P. vulgatus WT 1.01 | [3] 0.983 | [4] 0.984

C[C@@H]1C[C@H]2[C@@H]3C[C@H](F)C4=CC(=O)C=C[C@]4(C)[C@@]3(F)[C@@H](O)C[C@]2(C)[C@@]1(O)C(=O)CO [Flumethasone]
inactive: [1] 0.995 | Shigella flexneri 0.994 | Vibrio cholerae 0.997 | [2] 0.993 | P. vulgatus RND KO 1.01 | P. vulgatus WT 1.02 | [3] 0.997 | [4] 1.01

CN1[C@@H]2CC[C@H]1C[C@@H](OC(=O)c1c[nH]c3ccccc13)C2 [Tropisetron hydrochloride]
inactive: [1] 1.01 | Shigella flexneri 0.997 | Vibrio cholerae 1.01 | [2] 1 | P. vulgatus RND KO 1.01 | P. vulgatus WT 1.02 | [3] 1.01 | [4] 1
